# What was measured:
# Experiment in all cases: DAPPL (digital affinity profiling via proximity ligation, sequencing); 10 mM Tris-HCl pH 7.5, 50 mM NaCl, 1 mM DTT, 4% glycerol, room temperature, 30 min; GST-TFs on glutathione beads, 16-mer random dsDNA library, 0.1% formaldehyde crosslink after washing; high values mean tight binding
# FEV = target: T1, FEV (Homo sapiens, UniProt Q99581 1-238); settings: protein: recombinant; tags: N-terminal GST; dsDNA, one strand shown
# T1 sequence: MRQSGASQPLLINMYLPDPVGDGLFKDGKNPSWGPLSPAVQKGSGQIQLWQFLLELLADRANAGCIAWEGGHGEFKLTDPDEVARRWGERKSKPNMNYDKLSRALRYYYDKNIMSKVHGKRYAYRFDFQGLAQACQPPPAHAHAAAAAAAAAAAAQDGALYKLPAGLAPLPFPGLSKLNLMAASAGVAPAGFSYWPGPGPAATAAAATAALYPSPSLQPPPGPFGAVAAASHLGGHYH
# In short: (§1)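 Human transcription factors were made in yeast as GST fusions, captured on glutathione beads and barcoded with DNA. With a tag-only sample included, the pool was incubated with 200 nmole of a random double-stranded 16-mer DNA library in Tris/NaCl/DTT/glycerol buffer at room temperature for 30 min, then crosslinked with 0.1% formaldehyde after washing, ligated by proximity, amplified and sequenced. For binding signal, each hexamer's read frequency for a factor is divided by its frequency for the tag-only sample.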
# ETV5 = ETV5 (Homo sapiens, UniProt P41161 1-510); settings: protein: recombinant; tags: N-terminal GST; dsDNA, one strand shown
# In short: as §1
# HSF1 = HSF1 (Homo sapiens, UniProt Q00613 1-529); settings: protein: recombinant; tags: N-terminal GST; chain copies: 3; dsDNA, one strand shown
# In short: as §1
# SPIC = target: T2, SPIC (Homo sapiens, UniProt Q8N5J4 1-248); settings: protein: recombinant; tags: N-terminal GST; dsDNA, one strand shown
# T2 sequence: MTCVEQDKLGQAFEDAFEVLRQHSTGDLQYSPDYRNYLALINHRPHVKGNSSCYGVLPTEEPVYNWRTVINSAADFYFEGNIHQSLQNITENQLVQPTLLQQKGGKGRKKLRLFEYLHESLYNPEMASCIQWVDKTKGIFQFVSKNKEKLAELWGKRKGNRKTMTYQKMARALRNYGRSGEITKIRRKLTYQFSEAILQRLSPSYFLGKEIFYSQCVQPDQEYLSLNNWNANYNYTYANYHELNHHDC
# In short: as §1
# ELF4 = ELF4 (Homo sapiens, UniProt Q99607 1-663); settings: protein: recombinant; tags: N-terminal GST; dsDNA, one strand shown
# In short: as §1
# ELK4 = target: T3, ELK4 (Homo sapiens, UniProt P28324-2 1-405); settings: protein: recombinant; tags: N-terminal GST; dsDNA, one strand shown
# T3 sequence: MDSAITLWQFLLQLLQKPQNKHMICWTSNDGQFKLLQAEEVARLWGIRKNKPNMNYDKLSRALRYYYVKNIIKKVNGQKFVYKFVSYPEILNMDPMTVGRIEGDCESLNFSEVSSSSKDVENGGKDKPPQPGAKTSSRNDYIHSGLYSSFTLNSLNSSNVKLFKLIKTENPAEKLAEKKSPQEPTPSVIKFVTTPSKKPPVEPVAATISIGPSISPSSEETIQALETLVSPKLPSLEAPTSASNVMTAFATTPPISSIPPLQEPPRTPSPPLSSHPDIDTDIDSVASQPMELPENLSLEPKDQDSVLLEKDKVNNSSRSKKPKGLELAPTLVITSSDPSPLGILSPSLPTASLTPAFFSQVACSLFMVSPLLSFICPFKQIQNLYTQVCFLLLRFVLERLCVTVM
# In short: as §1
# ETV2 = target: T4, ETV2 (Homo sapiens, UniProt O00321 1-342); settings: protein: recombinant; tags: N-terminal GST; dsDNA, one strand shown
# T4 sequence: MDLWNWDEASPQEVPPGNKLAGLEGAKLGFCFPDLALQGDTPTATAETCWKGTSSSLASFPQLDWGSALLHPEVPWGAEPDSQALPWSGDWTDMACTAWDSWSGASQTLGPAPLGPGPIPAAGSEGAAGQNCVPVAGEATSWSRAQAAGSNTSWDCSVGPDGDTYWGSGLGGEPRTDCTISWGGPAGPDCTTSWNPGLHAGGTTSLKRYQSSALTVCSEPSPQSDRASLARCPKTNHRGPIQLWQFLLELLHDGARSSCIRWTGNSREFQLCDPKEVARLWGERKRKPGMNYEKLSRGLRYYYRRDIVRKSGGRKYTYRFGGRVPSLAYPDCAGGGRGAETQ
# In short: as §1
# ELF3 = target: T5, ELF3 (Homo sapiens, UniProt P78545 1-371); settings: protein: recombinant; tags: N-terminal GST; dsDNA, one strand shown
# T5 sequence: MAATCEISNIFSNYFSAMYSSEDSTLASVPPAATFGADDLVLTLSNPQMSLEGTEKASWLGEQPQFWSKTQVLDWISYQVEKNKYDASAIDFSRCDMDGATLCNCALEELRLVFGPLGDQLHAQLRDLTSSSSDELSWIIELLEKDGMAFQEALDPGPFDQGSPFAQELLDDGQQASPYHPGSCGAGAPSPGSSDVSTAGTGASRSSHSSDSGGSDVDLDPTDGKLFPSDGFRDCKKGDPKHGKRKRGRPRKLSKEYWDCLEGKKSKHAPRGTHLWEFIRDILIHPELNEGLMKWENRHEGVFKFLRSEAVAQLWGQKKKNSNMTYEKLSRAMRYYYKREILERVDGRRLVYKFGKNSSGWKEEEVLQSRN
# In short: as §1
# CRX = CRX (Homo sapiens, UniProt O43186 1-299); settings: protein: recombinant; tags: N-terminal GST; dsDNA, one strand shown
# In short: as §1
# ETV1 = ETV1 (Homo sapiens, UniProt P50549 1-477); settings: protein: recombinant; tags: N-terminal GST; dsDNA, one strand shown
# In short: as §1
# ERF = target: T6, ERF (Homo sapiens, UniProt P50548 1-548); settings: protein: recombinant; tags: N-terminal GST; dsDNA, one strand shown
# T6 sequence: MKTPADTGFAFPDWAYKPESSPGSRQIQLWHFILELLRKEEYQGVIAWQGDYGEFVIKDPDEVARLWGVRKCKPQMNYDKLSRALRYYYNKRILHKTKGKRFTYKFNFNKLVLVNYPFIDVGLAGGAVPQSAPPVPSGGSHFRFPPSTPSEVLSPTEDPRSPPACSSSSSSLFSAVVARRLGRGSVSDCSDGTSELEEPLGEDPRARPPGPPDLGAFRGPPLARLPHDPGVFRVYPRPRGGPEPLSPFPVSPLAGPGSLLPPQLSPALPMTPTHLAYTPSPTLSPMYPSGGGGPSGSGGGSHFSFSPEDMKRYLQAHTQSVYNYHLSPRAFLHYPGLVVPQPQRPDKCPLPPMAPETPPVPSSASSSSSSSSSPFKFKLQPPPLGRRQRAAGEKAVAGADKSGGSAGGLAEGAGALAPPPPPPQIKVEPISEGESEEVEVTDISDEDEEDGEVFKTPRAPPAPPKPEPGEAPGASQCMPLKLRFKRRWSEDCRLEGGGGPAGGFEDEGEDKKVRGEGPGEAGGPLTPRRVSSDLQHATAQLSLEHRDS
# In short: as §1
# ETV3L = target: T7, ETV3L (Homo sapiens, UniProt Q6ZN32 1-361); settings: protein: recombinant; tags: N-terminal GST; dsDNA, one strand shown
# T7 sequence: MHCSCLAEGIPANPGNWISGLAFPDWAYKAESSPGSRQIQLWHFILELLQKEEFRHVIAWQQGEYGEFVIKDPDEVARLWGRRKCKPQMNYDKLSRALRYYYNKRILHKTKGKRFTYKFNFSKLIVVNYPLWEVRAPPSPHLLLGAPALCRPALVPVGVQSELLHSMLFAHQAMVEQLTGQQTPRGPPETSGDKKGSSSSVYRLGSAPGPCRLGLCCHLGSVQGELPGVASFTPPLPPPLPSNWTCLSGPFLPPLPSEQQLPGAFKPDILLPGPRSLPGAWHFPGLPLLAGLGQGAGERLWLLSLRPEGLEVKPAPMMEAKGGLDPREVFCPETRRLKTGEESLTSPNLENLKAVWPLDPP
# In short: as §1
# ETS2 = target: T8, ETS2 (Homo sapiens, UniProt P15036 1-469); settings: protein: recombinant; tags: N-terminal GST; dsDNA, one strand shown
# T8 sequence: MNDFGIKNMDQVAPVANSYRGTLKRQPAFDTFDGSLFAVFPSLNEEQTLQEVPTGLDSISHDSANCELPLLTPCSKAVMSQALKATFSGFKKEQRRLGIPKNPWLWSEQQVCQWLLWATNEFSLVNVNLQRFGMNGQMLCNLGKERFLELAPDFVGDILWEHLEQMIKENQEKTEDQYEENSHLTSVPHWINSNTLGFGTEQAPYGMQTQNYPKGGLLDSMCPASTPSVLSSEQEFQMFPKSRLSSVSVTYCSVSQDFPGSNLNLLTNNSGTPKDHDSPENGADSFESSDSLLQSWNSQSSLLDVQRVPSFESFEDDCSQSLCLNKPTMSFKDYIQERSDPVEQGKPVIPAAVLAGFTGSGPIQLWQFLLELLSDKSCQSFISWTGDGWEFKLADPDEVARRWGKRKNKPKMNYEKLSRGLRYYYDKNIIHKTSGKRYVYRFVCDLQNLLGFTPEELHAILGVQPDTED
# In short: as §1
# SPDEF = target: T9, SPDEF (Homo sapiens, UniProt O95238 1-335); settings: protein: recombinant; tags: N-terminal GST; dsDNA, one strand shown
# T9 sequence: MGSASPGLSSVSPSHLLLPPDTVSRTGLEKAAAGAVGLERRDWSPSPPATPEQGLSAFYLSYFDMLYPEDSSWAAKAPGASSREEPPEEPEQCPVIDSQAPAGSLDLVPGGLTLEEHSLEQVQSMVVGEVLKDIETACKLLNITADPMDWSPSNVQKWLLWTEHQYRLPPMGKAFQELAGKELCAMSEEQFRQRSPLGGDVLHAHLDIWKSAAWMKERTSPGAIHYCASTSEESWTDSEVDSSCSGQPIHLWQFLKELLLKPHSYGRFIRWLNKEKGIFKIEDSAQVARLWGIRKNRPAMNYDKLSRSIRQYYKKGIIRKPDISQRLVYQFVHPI
# In short: as §1
# ETV7 = target: T10, ETV7 (Homo sapiens, UniProt Q9Y603 1-341); settings: protein: recombinant; tags: N-terminal GST; dsDNA, one strand shown
# T10 sequence: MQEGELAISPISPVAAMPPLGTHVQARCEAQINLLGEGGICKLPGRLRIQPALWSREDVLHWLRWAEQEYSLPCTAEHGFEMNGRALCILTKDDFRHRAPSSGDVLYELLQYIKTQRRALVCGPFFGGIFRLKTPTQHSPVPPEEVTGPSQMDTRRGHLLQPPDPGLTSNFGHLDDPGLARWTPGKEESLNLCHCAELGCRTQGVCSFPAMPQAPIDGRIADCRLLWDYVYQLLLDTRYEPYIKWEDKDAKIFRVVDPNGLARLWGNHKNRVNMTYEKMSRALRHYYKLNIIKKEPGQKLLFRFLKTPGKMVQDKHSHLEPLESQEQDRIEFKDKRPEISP
# In short: as §1
# ELF5 = target: T11, ELF5 (Homo sapiens, UniProt Q9UKW6-2 1-255); settings: protein: recombinant; tags: N-terminal GST; dsDNA, one strand shown
# T11 sequence: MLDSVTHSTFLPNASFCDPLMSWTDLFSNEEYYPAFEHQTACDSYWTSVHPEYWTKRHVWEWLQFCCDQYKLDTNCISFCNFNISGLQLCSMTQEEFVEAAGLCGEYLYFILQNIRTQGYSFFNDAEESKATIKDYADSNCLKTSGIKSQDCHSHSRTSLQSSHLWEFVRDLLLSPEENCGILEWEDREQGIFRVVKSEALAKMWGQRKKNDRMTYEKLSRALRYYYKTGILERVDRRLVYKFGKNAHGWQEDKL
# In short: as §1
# ETV3 = target: T12, ETV3 (Homo sapiens, UniProt P41162-2 1-143); settings: protein: recombinant; tags: N-terminal GST; dsDNA, one strand shown
# T12 sequence: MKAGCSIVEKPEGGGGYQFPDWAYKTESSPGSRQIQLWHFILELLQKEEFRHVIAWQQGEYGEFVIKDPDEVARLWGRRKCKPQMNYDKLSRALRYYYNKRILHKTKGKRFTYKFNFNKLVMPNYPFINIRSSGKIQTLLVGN
# In short: as §1
# ETV6 = ETV6 (Homo sapiens, UniProt P41212 1-452); settings: protein: recombinant; tags: N-terminal GST; dsDNA, one strand shown
# In short: as §1
# Sequence of ETV6 (P41212 whole entry): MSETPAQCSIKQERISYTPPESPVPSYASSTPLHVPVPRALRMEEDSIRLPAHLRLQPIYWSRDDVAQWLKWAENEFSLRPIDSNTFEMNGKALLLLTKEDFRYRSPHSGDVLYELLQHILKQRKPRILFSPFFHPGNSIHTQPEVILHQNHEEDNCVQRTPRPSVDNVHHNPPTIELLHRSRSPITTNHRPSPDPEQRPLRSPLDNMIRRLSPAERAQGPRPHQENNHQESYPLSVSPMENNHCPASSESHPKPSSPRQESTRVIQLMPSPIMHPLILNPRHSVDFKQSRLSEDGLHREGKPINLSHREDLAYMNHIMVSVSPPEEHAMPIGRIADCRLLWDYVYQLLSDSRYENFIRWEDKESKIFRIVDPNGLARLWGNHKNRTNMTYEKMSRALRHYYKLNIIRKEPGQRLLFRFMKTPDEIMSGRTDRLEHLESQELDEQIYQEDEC
# Sequence of ETV5 (P41161 whole entry): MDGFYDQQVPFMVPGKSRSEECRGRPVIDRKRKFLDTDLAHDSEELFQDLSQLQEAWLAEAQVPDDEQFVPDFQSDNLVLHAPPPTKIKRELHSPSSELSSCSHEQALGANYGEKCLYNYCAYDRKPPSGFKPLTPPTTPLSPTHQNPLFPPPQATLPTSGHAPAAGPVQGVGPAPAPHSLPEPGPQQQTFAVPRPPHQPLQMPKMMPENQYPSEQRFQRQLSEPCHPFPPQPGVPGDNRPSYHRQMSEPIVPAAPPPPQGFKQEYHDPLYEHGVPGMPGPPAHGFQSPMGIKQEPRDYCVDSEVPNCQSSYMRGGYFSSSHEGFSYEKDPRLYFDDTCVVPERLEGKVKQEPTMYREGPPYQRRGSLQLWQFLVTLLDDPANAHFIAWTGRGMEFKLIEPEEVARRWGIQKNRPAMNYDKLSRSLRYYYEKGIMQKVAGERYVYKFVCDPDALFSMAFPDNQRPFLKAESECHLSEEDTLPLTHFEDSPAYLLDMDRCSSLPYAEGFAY
# Sequence of HSF1 (Q00613 whole entry): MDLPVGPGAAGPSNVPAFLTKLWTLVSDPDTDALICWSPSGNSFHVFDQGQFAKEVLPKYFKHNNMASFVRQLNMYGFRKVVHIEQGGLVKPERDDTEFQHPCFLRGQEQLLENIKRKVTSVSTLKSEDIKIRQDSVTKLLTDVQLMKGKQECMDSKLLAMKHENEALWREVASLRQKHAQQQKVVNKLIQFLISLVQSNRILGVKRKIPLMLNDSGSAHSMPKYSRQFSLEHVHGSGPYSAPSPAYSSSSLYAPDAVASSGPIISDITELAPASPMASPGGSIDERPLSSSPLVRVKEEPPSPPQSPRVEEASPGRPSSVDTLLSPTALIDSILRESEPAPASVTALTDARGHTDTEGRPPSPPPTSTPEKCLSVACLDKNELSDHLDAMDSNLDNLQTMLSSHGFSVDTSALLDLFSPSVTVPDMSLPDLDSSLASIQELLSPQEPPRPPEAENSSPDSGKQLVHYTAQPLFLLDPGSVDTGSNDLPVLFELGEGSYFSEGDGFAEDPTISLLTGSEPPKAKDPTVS
# Sequence of CRX (O43186 whole entry): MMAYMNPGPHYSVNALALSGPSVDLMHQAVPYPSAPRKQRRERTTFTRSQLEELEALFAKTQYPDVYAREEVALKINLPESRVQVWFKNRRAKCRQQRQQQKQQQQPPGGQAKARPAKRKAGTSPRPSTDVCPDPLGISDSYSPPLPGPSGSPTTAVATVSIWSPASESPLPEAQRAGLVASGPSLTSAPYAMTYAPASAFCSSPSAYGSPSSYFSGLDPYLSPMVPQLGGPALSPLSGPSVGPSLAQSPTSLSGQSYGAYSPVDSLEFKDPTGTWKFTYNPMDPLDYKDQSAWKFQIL
# Sequence of ELF4 (Q99607 whole entry): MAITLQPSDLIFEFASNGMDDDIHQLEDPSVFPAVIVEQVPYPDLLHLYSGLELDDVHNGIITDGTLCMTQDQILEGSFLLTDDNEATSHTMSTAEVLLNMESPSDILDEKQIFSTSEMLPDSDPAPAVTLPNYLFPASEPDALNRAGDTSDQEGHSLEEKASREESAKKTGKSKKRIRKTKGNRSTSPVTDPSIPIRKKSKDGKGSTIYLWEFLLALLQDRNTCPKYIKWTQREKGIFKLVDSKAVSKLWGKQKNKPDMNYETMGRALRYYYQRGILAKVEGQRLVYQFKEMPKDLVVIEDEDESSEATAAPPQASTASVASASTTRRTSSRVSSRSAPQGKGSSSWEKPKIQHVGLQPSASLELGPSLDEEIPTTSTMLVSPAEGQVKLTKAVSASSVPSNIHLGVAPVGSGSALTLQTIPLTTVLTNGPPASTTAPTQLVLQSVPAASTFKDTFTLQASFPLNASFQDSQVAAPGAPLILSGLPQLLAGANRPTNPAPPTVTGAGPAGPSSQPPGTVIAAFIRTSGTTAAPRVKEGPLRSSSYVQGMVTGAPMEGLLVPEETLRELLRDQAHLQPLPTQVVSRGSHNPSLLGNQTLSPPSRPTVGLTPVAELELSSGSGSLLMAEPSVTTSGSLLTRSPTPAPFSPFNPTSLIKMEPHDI
# Sequence of ETV1 (P50549 whole entry): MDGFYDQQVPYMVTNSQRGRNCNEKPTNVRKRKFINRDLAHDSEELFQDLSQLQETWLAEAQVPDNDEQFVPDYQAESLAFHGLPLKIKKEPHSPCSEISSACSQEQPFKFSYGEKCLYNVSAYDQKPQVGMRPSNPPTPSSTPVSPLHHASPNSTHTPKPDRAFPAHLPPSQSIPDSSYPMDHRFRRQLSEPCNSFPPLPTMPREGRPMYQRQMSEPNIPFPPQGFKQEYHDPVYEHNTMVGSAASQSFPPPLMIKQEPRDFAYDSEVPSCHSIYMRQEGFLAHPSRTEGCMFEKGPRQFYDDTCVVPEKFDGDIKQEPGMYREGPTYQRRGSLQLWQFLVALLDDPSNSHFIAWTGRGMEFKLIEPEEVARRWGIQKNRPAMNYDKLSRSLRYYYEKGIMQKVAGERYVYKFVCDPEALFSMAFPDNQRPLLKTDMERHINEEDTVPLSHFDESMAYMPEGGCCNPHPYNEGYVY
sequence,measurement,setting,value
AACAAC,binding signal,FEV,"1.26 fold enrichment (6-mer frequency, TF over GST control)"
same,binding signal,ETV5,"1.24 fold enrichment (6-mer frequency, TF over GST control)"
same,binding signal,HSF1,"1.14 fold enrichment (6-mer frequency, TF over GST control)"
same,binding signal,SPIC,"1.2 fold enrichment (6-mer frequency, TF over GST control)"
same,binding signal,ELF4,"1.26 fold enrichment (6-mer frequency, TF over GST control)"
same,binding signal,ELK4,"1.27 fold enrichment (6-mer frequency, TF over GST control)"
same,binding signal,ETV2,"1.34 fold enrichment (6-mer frequency, TF over GST control)"
same,binding signal,ELF3,"1.31 fold enrichment (6-mer frequency, TF over GST control)"
same,binding signal,CRX,"1.04 fold enrichment (6-mer frequency, TF over GST control)"
same,binding signal,ETV1,"1.23 fold enrichment (6-mer frequency, TF over GST control)"
same,binding signal,ERF,"1.35 fold enrichment (6-mer frequency, TF over GST control)"
same,binding signal,ETV3L,"1.25 fold enrichment (6-mer frequency, TF over GST control)"
same,binding signal,ETS2,"1.33 fold enrichment (6-mer frequency, TF over GST control)"
same,binding signal,SPDEF,"1.27 fold enrichment (6-mer frequency, TF over GST control)"
same,binding signal,ETV7,"1.3 fold enrichment (6-mer frequency, TF over GST control)"
same,binding signal,ELF5,"1.28 fold enrichment (6-mer frequency, TF over GST control)"
same,binding signal,ETV3,"1.37 fold enrichment (6-mer frequency, TF over GST control)"
same,binding signal,ETV6,"1.35 fold enrichment (6-mer frequency, TF over GST control)"
